The record followed here is PubChem BioAssay AID488969 (Vanderbilt High Throughput Screening Facility, 2010).

Whole data set: some 110,000 compounds, median “z-score” near -0.1, cut for the highest 2% near 2. This is one part of a sample in which the highest values are shown more often than they occur. Active and inactive are the calls of the source.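 The calls were made as follows: active = z-score in the third read window above 3 or below -3; inactive = the rest.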

In the assay the target is Metabotropic glutamate receptor 8 (Rattus norvegicus) (UniProt P70579). The assay can be described thus: rat mGluR8 modulators via GIRK flux, primary screen, cell-based, thallium flux, HTS (AID 488969). Conditions: HEK293 rat mGluR8, GIRK (G protein-gated inwardly rectifying potassium channel) thallium flux, FluoZin2; at 10 µM; stronger effect = higher value.
Sequence of Metabotropic glutamate receptor 8 (Rattus norvegicus) (P70579 whole entry, looked up): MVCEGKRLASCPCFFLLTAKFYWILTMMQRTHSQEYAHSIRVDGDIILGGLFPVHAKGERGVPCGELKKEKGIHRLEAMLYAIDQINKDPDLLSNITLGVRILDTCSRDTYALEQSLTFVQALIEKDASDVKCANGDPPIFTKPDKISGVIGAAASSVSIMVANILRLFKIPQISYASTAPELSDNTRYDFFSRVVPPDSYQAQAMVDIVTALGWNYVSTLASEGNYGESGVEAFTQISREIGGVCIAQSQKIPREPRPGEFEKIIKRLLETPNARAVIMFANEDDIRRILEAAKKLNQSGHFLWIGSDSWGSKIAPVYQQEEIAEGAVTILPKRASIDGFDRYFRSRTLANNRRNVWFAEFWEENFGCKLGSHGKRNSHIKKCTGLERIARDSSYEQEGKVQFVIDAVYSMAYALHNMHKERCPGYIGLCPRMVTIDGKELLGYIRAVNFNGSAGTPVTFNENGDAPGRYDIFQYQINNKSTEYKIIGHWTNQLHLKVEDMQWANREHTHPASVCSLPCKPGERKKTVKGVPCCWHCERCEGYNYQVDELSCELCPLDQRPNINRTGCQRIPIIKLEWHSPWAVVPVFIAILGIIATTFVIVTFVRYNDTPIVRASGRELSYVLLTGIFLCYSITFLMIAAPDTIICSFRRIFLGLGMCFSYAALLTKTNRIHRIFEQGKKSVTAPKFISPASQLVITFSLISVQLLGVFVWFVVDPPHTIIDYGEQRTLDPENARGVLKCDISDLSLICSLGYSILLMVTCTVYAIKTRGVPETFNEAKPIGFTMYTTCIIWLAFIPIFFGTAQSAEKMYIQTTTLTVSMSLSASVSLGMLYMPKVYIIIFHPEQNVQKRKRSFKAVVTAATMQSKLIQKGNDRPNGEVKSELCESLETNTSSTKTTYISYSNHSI
Compound `CC(C(N)=O)N1CC(c2ccc(Cl)cc2)CC1=O` (stereo not given) registered a z-score of -0.161.

With `O=C1C2CCCN2C(c2ccc(Cl)c(Cl)c2)N1c1ccccn1` (stereo not given), the z-score was -0.0899.

In the case of `CCOC(=O)C1CCN(/C=C2/C(=O)NC(=O)N(c3ccc(OCC)cc3)C2=O)CC1`, the z-score was 0.14.

As to `COc1cc2[nH]c(=O)n(-c3ccccc3)c(=O)c2cc1OC`, the z-score was -0.252.

Take `Cc1[nH]c2ccccc2c1CCCNC1CCCCC1`: the z-score is 0.385.

Regarding `O=C(c1cc(S(=O)(=O)N2CCCCC2)ccc1F)N1CCC2(CC1)OCCO2`, the z-score was found to be -0.0595.

In turn, `Cc1noc(C)c1C(=O)N1CCC2(CC1)OCCO2` came in with a z-score of -0.294.

On to `CCCCCCCC(=O)NC(Oc1ccccc1[N+](=O)[O-])C(Cl)(Cl)Cl` (stereo not given), for which the z-score was 0.238.

Compound `CCCCCn1c(=O)c(C(=O)Nc2c(C)n(C)n(-c3ccccc3)c2=O)c(O)c2ccccc21` gave a z-score of -0.252.

Take `Cc1nn(Cc2ccccc2)c(C)c1C=C1C(=O)NC(=S)NC1=O`: the z-score is -0.287.

`CCS(=O)(=O)N1CCC(C(=O)N2CCC3(CC2)OCCO3)CC1` had a z-score of 0.00257.

Compound `CC(C)N(CC(O)c1cccc([N+](=O)[O-])c1)C(C)C` (stereo not given) returned a z-score of -0.309.

On to `CCC(C)C1N=C(c2ccccc2)c2cc(Cl)ccc2N(CC(=O)NCc2ccco2)C1=O` (stereo not given), for which the z-score was -0.0258.

`CCOc1ccc(-n2c(O)c(C=NCCCn3ccnc3)c(=O)[nH]c2=O)cc1` yielded a z-score of 0.0171.

`COC(=NC1CCCCC1)C(O)c1c[nH]c2ccccc12` (stereo not given): the z-score was -0.119.

Consider `CC(C)Oc1cc(-n2c(=S)[nH]c3ccccc3c2=O)c(Cl)cc1Cl`, for which the z-score was 12.9 (active).

Regarding `CC1CCC(NCCc2ccc3c(c2)OCO3)CC1` (stereo not given), the z-score is 0.00241.

`Cc1ccc2nc(N3CCC(C(=O)N4CCC5(CC4)OCCO5)CC3)sc2c1`: the z-score was 4.28 (active).

The compound `c1ccc(CNCCc2ccc3c(c2)OCO3)nc1` yielded a z-score of -0.496.

Regarding `O=C1NC(=O)N(c2ccc3c(c2)OCO3)C(=O)/C1=C/c1ccc(N2CCCCC2)o1`, the z-score turned out to be -0.618.

In turn, `CCNC(=O)C1OC(n2cnc3c(N)ncnc32)C(O)C1O` (stereo not given) yielded a z-score of 2.

On to `O=c1c(C=NCc2cccs2)c(O)n(C2CCCCC2)c(=O)n1C1CCCCC1`, for which the z-score came out at -0.421.

In the case of `CC(=NCCC(c1ccccc1)c1ccccc1)c1c(O)n(C)c(=O)n(C)c1=O`, the z-score came out at -0.488.

`COc1ccc(C2NCc3ccccc3-n3cccc32)cc1` (stereo not given) yielded a z-score of 2.1.

`CC(=O)OC1C2CCC1C(N1CCCC1)CC2` (stereo not given) showed a z-score of -0.278.

The compound `CCN1CCN(c2nc3c(c(=O)[nH]2)CCCC3)CC1` gave a z-score of -0.0782.

`O=c1c2ccccc2nc(CSc2ncnc3nc[nH]c23)n1-c1ccc(Cl)c(Cl)c1` had a z-score of -0.202.

The compound `Cc1cc(C)c(-n2c(O)c(/C=N/N3CCCCC3c3cccnc3)c(=O)[nH]c2=O)c(C)c1` (stereo not given) registered a z-score of -0.531.

`OC(Cc1ccccc1)(c1ccccc1)C1CN2CCC1CC2` (stereo not given) came in with a z-score of 2.

`CC(=NCC1CCCO1)c1c(O)n(-c2ccc(Cl)cc2)c(=O)[nH]c1=O` (stereo not given) had a z-score of -1.18.

`Cc1ccc(-c2nc(N(C)C3CCN(C)CC3)c3ccccc3n2)cc1` came in with a z-score of 2.91.

Compound `CNCC1(c2ccccc2)CCCC1` returned a z-score of 0.566.

`CCCCCn1c(=O)c(C(=O)NCc2ccncc2)c(O)c2ccccc21` returned a z-score of -1.2.

Compound `CCOc1ccc(Br)c(C2(O)CC(C)N(C)CC2C)c1` (stereo not given) had a z-score of 2.44.

`N#Cc1cc2c(nc1SCC(=O)Nc1cc(Cl)ccc1Cl)C1CCN2CC1` gave a z-score of -1.88.

`COc1ccc(-n2c(=O)[nH]c3ccccc3c2=O)cc1` gave a z-score of 0.343.

On to `CCCCn1c(O)c(C(C)=NCCCn2ccnc2)c(=O)[nH]c1=O`, for which the z-score amounted to 2.03.

In the case of `CC1=NN(c2ccccc2)C(=O)C1/C=C1\C(=O)NC(=O)N(c2cc(C)cc(C)c2)C1=O` (stereo not given), the z-score is -0.0364.

`CC1(C)CN2C(c3ccc(Cl)cc3)N2C1` (stereo not given): the z-score is 0.161.

As to `CCOP(=O)(OCC)C(C)(C)NC(=O)C(Cl)(Cl)Cl`, the z-score was found to be 0.176.

`Cc1ccc(C(O)(C(=O)NNC(=O)CN2CCN(C)CC2)c2ccc(C)cc2)cc1`: the z-score is -0.00637.

Regarding `N#Cc1c(Cl)nc(Cl)c2c1CCN(Cc1ccccc1)C2`, the z-score is -0.608.

Turning to `CCCCc1nc(N2CCNCC2)c(C#N)c2c1CSC(C)(C)C2`, the z-score was 2.01.

The compound `Cc1ccc(Cc2c(C)nc3nc(SCC(=O)N4CCC5(CC4)OCCO5)nn3c2C)cc1` returned a z-score of -0.0184.

In the case of `CN(C)CC1CSCCC1(O)c1ccccc1` (stereo not given), the z-score was 0.409.
